Experimental data: PubChem BioAssay AID651567 (National Center for Advancing Translational Sciences (NCATS), 2012)
Among all 1,200 compounds or so, about 10 (0.8%) were called active. Another 4% or so got no clear call; they are omitted. Calls come from the whole dose curve; as a rule, active = well fitted inhibition curve with a large enough effect; inconclusive = small, poorly fitted or top-dose-only effect; inactive = no such curve, though single readings can be large or run the other way. The sample as a whole holds a higher share of actives than the screen did.

Assay: qHTS Assay to Find Inhibitors of Chronic Active B-Cell Receptor Signaling: Hit Validation in OCI-Ly3 Assay
Settings: OCI-Ly3 IkB-luciferase reporter, Chroma-Glo luminescence, 4 h; series mostly up to 46.1 µM
From the text: Diffuse large B-cell lymphoma (DLBCL) is the most common category of non-Hodgkin lymphoma, with ~20,000 new cases per year in the United States. DLBCL should be regarded as a collection of different neoplasms. Microarray gene expression analysis has defined two principal types of DLBCL, named for their similarity to normal B cell stages or activation states: a germinal center B-cell (GCB) type, and an activated B-cell (ABC) type. In ABC-DLBCL, a constitutive high-level activity of the NF-kappaB family of transcription factors has been observed (1) and NF-kappaB target genes are more highly expressed in ABC primary tumors than in GCB tumors. Functional studies have shown a constitutive high-level activity of the IkappaB (inhibitor of kappa-B) kinase (IKK) complex. […] Further analysis of DLBCL primary tumors for NF-kappaB target gene expression imply that although CARD11 is required for constitutive IKK activity in all ABC-DLBCL lines, mutations in CARD11 may be the root cause of IKK activation only in lines or tumors with such mutations. In other words, CARD11 mutations may explain NF-kappaB activation in only 10% of ABC-DLBCL cases. […] This process has been termed 'chronic active BCR signaling' (CABS). The goal of this screen is to find small-molecule inhibitors of the CABS pathway found in ABC-DLBCL lines using a cell-based assay that measures IkappaBalpa stability, which has already been extensively validated in the OCI-Ly3 line (PubChem AID:445; REF: 4). […] Hits from the primary screen were tested in this selectivity secondary assay. NIH Molecular Libraries Probe Production Network [MLPCN] NIH Chemical Genomics Center [NCGC] MLPCN Grant: R03 DA031086 PI Name: Dr. R. Eric Davis
Cells were seeded in 1536-well plates at 5000 cells/3ul in IMDM medium containing 0.5% FBS, w/o phenol red, L-glutamine, 25 mM HEPES, 3 mg/ml sodium bicarbonate. After centrifugation for 1 min. at 1000 rpm, 23 nl of compounds or DMSO were delivered to each well using a pin tool. Then 1ul 80ng/ml doxycycline was dispensed into white solid 1536-well plates and the plates were incubated at 37C/5% C02 in a cell incubator for 4 hrs. Then 4 ul Chroma-Glo luminescent substrate mix (Promega) was added to each well. The plate was incubated at R.T. for 10-15 min. The plates were measured on a ViewLux plate reader for green luminescence (540/20 nm filter) and red luminescence (618/8 nm filter). The green and red luminescent signals were corrected for red and green luminescence filter overlap using previously determined filter calibration constants (determined using the procedure outlined in the Promega Technical Manual). The %Activity was determined from the ratio of corrected green/red luminescent values. Green luminescent and ratio %Activity was determined by normalizing to the difference in signal between basal cells (0% Activity) and cells incubated with 10 uM of the proteasome inhibitor MG-132 (100% Activity). Red luminescent %Activity was normalized to the difference between red luminesence in basal cells (0%Activity) and zero luminescence (-100% Activity). Concentration-response curves were fitted to the signals arising from the green luminescence (I-kappa-B-alpha-luciferase fusion; IkB-luc) and the red luminescence (unfused luciferase; luc) as well as the calculated ratio. The concentration-effect curves were then classified based on curve quality (r2), response magnitude and degree of measured activity. Compounds were then categorized based on their concentration-response curves for all three datasets (Ikb-luc, luc and ratio).
Potency is the fitted concentration of half-maximal effect.

Potency, active:
Cn1c(O)c(N=NC(=S)Nc2ccccc2F)c2cc(S(=O)(=O)N3CCOCC3)ccc21 3.66 µM
CC(=O)Nc1cc(N=Cc2ccc(O)cc2O)c(Cl)cc1Cl 14.6 µM
ClCc1nc2ccccc2c2ccccc12 13 µM
O=C(Nc1ccc(N2CCN(C(=O)c3ccc(Cl)cc3)CC2)cc1)c1ccc([N+](=O)[O-])o1 16.4 µM
Cc1[nH]n(C(N)=S)c(=O)c1N=Nc1cccc(Cl)c1 20.6 µM
Oc1cccc(/C=N/Nc2ccc(Cl)nn2)c1O 20.6 µM
O=C(/C=C/c1ccc(O)cc1)c1ccc(O)cc1O 16.4 µM

Potency, inactive:
CC(/C=N/NC(=O)c1cc(-c2ccc(Cl)cc2)nc2ccccc12)=C\c1ccco1
CCC1=Nc2cc(C(=O)NCc3ccco3)ccc2Sc2ccccc21
C/C(Cl)=C\Cn1c(O)c(N=NC(N)=S)c2cc(Br)ccc21
COc1ccc(/C=N/Nc2nccnc2Cl)c(OC)c1
CCN(CC)S(=O)(=O)c1ccc2c(c1)c(=O)c(C(=O)NCCc1ccc(OC)c(OC)c1)cn2C
O=C(/C=C/c1ccccc1Cl)c1cccnc1
COc1ccccc1-c1nnc(Nc2nc3c(OC)cccc3s2)o1
CCN1C(=O)c2cccc3c(NC(=O)c4ccc(OC)c(OC)c4)ccc1c23
Cc1ccc2nc(SCC(=O)Nc3cc(C(F)(F)F)ccc3N3CCOCC3)[nH]c2c1
Cc1ccc(Nc2nc(-c3c(C)nc4ncccn34)cs2)cc1
CCCCOc1ccc(Br)cc1/C(C)=N/NC1=NCCN1
C=CCNc1ncnc2c1ncn2C1OC(CO)C(O)C1O (centres undefined)
CCOc1ccc(N(CC(=O)Nc2ccccc2OC)S(=O)(=O)c2ccccc2)cc1
Cc1ccccc1NC(=S)N=Nc1c(O)n(C)c2ccc(S(=O)(=O)N3CCOCC3)cc12
COCCN(Cc1cc2cc(C)cc(C)c2nc1Cl)C(=O)Nc1ccccc1
COC(=O)C1C(O)=C(C=Nc2cccc3ccccc23)C(=O)CC1(C)C (centres undefined)
Cc1[nH]n(C(N)=S)c(=O)c1N=Nc1ccc2ccccc2c1
Oc1ccc(-c2nnc(Nc3cccc(O)c3)c3ccccc23)cc1
CCOc1ccc2c(c1)C(C)=CC(C)(C)N2S(=O)(=O)c1ccc(NC(C)=O)cc1
Nc1ncnc2c1ncn2C1OC(C(=O)NC2CC2)C(O)C1O (centres undefined)
Cc1ccc2nc(NC(=O)c3ccccn3)sc2c1
O=C(N/N=C/c1cccs1)c1cc(-c2ccncc2)nc2ccccc12
CCN(CC)c1ccc2c(C)c(CO)c(=O)oc2c1
CNc1nc(-c2ccc(OC)cc2)c(-c2ccc(OC)cc2)s1
O=C(CNC(=O)c1ccco1)N=Nc1c(O)n(CCc2ccccc2)c2ccccc12
CCOC(=O)c1ccc(-c2c(-c3cc(OC)c(OC)c(OC)c3)noc2C)cc1F
COc1ccc(NC(=O)C(=O)NCC2CCCN2S(=O)(=O)c2ccc(C)cc2)cc1 (centres undefined)
CC[C@]12c3[nH]c4cc(CCC(=O)N(C)C)ccc4c3CCN1C(=O)[C@@H](CC(=O)NC(C)(C)C)C[C@@H]2C(=O)N1CCN(C(=O)c2ccco2)CC1
CCN(CC)c1ccc(-c2nn3c(-c4ccccc4OC)nnc3s2)cc1
O=C(COc1ccc(C(=O)c2ccc(F)cc2)cc1)NCc1ccc(F)cc1
COc1ccc(CN2C[C@H]3CCCN3c3cc(Br)ccc3S2(=O)=O)cc1
CC(C)Oc1ccccc1C1CC(=O)Nc2cc3c(cc21)OCCO3 (centres undefined)
COc1cc2c(cc1OC)-c1cc(NC3CCCC3)nc(=O)n1CC2
COc1ccc(OC)c(-c2cc(C(=O)Nc3c(C)nn(Cc4ccccc4)c3C)no2)c1
Cc1cc(Cl)n2c(nc3ccccc32)c1C#N
Cc1cccc(Cn2cc(/C=C/[N+](=O)[O-])c3ccccc32)c1
COc1cc(OC)cc(C(=O)NCC(=O)N2CC=C(c3ccccc3)CC2)c1
COc1ccc(/C=C/C(=O)Nc2ccc(-n3nncc3-c3ccc(OC)c(OC)c3)cc2)cc1OC
NC(=S)N/N=C1\CC(c2ccc3c(c2)OCCCO3)Oc2ccc(F)cc21 (centres undefined)
COc1cc2c(cc1OC)-c1cc(NC3CCCCC3)nc(=O)n1CC2
CCO[C@H]1OC(C(=O)NCc2nc3ccccc3[nH]2)=C[C@@H](C2CC2)[C@@H]1CCCO
COc1ccc(C=C2c3ccccc3C(=O)c3ccccc32)c(OC)c1
C=C1C(O)[C@@H]2O[C@]3(CC[C@H](/C=C/C(C)[C@@H]4CC(C)=CC5(O[C@H](C[C@@](C)(O)CO)CCC5O)O4)O3)CC[C@H]2O[C@@H]1C(O)CC(C)[C@H]1OC2(CCCCO2)CCC1C (some centres undefined)
COc1ccc(COC(=O)C2=C(C)NC(=O)NC2c2cc(Br)c(O)c(OC)c2)cc1 (centres undefined)
O=C(Nc1ccc(N2CCCC2)cc1)c1cc(Cl)ccc1Cl
NC(=S)N=Nc1c(O)n(CCCl)c2ccccc12
O=C(/C=C/c1cccc(Cl)c1)c1nc2ccccc2[nH]1
Cc1ccc(N=Nc2c(C)[nH]n(C(N)=S)c2=O)cc1
CCCc1oc2ccc(NS(=O)(=O)c3ccc(OC)cc3)cc2c1C(=O)OCC
OC[C@H]1O[C@@H](n2cnc3c(NC4CCCC4)nc(Cl)nc32)[C@H](O)[C@@H]1O
COc1cc(/C=C/c2ccc3cccc(O)c3n2)cc(OC)c1OC
COc1ccc(/C=C/C(=O)c2cc(Br)ccc2OC(=O)c2ccco2)cc1OC
COc1ccc(Nc2nc(-c3c(C)nc4ncccn34)cs2)cc1
COCCn1nnnc1C(C(C)C)N(Cc1ccccc1)Cc1cc2cc(OC)ccc2[nH]c1=O (centres undefined)
CCN(CC)c1ccc(-c2nn3c(-c4n[nH]c5c4CCC5)nnc3s2)cc1
CCOC(=O)C1=C(O)c2ccccc2C(=O)/C1=C\c1ccc(CC)cc1
CCOc1cc(C(=O)N/N=C/C(Br)=C/c2ccccc2)cc(OCC)c1OCC
Fc1ccc(/C=N/NC2=Nc3cccc4cccc2c34)cc1
Cc1ccc(-c2cc(C(=O)N/N=C/c3c(C)nn(-c4ccccc4)c3C)[nH]n2)cc1
CCCCC[C@H](O)/C=C/[C@@H]1[C@@H](CCCCCCC(=O)O)[C@@H](O)C[C@H]1O
COc1ccc(Nc2nc(N)nc(CCl)n2)cc1
O=C1N/C(=C/c2ccc(N3CCOCC3)o2)C(=O)N1c1cccc(Cl)c1
CC[C@]12c3[nH]c4cc(CCC(=O)N(C)C)ccc4c3CCN1C(=O)[C@@H](CC(=O)NCC13CC4CC(CC(C4)C1)C3)C[C@@H]2C(=O)N1CCN(C(=O)c2ccco2)CC1
COc1ccc(OC)c(C2C3=C(COC3=O)Nc3cc4c(cc32)OCO4)c1 (centres undefined)
Cc1cc(C)c(S(=O)(=O)Nc2ccc3c4c(cccc24)CC3)c(C)c1
CCOC(=O)CSc1nc(C)c2cccc(C)c2n1
Oc1ccccc1/C=N/Nc1ccnc(SCc2ccccc2)n1
O=C(Nc1ccc([N+](=O)[O-])cc1)Nc1ccon1
Cc1ccc2c(c1)C(=O)C(=O)N2CCOc1ccccc1
CC1=Nc2cc(C(=O)NCc3ccco3)ccc2Sc2ccc(C)cc21
COc1ccc(-c2cc(C(F)(F)F)n3nc(C(=O)NCCCn4ccnc4)cc3n2)cc1
Cc1ccc2[nH]c(-c3cccc(F)c3)cc(=O)c2c1
